# Results: PubChem BioAssay AID1578 (Sanford-Burnham Center for Chemical Genomics, 2009)
# The campaign covered roughly 290,000 compounds. About 3,000 (1%) were called active. Cut-off read from the data, not from the text of the source: active = inhibition mostly above about 36% (no sharp cut-off); inactive = mostly below about 34%. Shown is part of a subset that was picked to be rich in actives.
# Test: NOD1 signaling inhibitors, primary screen, cell-based, luminescence, uHTS (AID 1578);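 note: HEK-293T reporter cells stimulated with the NOD1 agonist gamma-tri-DAP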
# Conditions: NOD1-driven NF-kB luciferase reporter cells, at 4 µM, hits give high values
row,Compound,inhibition
1,CC(=O)N1N=C(c2ccc(Cl)cc2)CC1c1ccc([N+](=O)[O-])cc1 (stereo not given),-12.3% (inactive)
2,Nn1cc(-c2ccccc2)nc1SCC(=O)Nc1cccc(S(N)(=O)=O)c1,3.3% (inactive)
3,O=C(N/N=C/c1cccnc1)c1ccc(CN2c3cccc4cccc(c34)S2(=O)=O)cc1,-27.8% (inactive)
4,Cc1cc(NC(=O)CCCS(=O)(=O)c2nc(-c3cccs3)cc(C(F)(F)F)n2)no1,91% (active)
5,COc1ccc(C(=O)N2CCCC(C(=O)N3CCN(c4ccccc4)CC3)C2)cc1 (stereo not given),2.5% (inactive)
6,COc1ccc(C(=O)C2CCCN(Cc3cc(C)c(O)c(C)c3)C2)c(OC)c1 (stereo not given),110% (active)
7,O=C(NC1CCCCC1)c1ccc(S(=O)(=O)c2ccccc2)cc1,18% (inactive)
8,CCOC(=O)C1CCCN(C(=O)COc2ccccc2F)C1 (stereo not given),-25.1% (inactive)
9,CCCNc1cc(=S)nc(N)[nH]1,5% (inactive)
10,C=C(C)CN(CC)C(=O)c1ccc(OC2CCN(S(=O)(=O)N(C)C)CC2)cc1,59.3% (active)
11,CN1CCN(C(c2ccc(C(F)(F)F)cc2)c2ccc3cccnc3c2O)CC1 (stereo not given),23.8% (inactive)
12,C=CCOc1ccccc1CNc1ccc2c(c1)OCCO2,58.5% (active)
13,C=C(C)CN(CC)C(=O)CC1C(=O)NCCN1CC(C)(C)C (stereo not given),-7.4% (inactive)
14,CCC(=O)Nc1cc(ON=C(C)C)cc([N+](=O)[O-])c1,-24.6% (inactive)
15,Cc1ccc(C)c(CN2CCC(CNC(=O)Nc3cccc(Cl)c3C)CC2)c1,2.1% (inactive)
16,O=[N+]([O-])c1cc(/C=N/n2c(-c3cccnc3)n[nH]c2=S)ccc1Cl,-11.7% (inactive)
17,Nc1c(CO)nnn1-c1ccccc1,68.7% (active)
18,Cc1[nH]c2ccccc2c1C(=O)/C=C/c1ccccc1Cl,-24.5% (inactive)
19,COC(=O)c1ccc(CSc2n[nH]c(-c3ccccc3)n2)o1,-16.9% (inactive)
20,CCN(CC)C(=O)Oc1ccc2ccccc2c1Br,-53.4% (inactive)
21,COC1c2ccccc2C(=O)N1CCc1ccc(Cl)cc1 (stereo not given),-31.1% (inactive)
22,CCOC1(OCC)C(c2ccc(Cl)cc2)C(C#N)(C#N)C1(OCC)OCC (stereo not given),-5.8% (inactive)
23,CCN(CC)CCn1c(=N)n(CC(O)c2ccco2)c2ccccc21 (stereo not given),62% (active)
24,CC(C)C1Nc2ccc(C(=O)NCc3ccco3)cc2NC1=O (stereo not given),-8.3% (inactive)
25,Cc1cc2nc(-c3ccc(SCC(=O)NC(C)C)nc3)[nH]c2cc1C,23.9% (inactive)

row,Compound,inhibition
1,CCCc1nnc(NC(=O)C23CC4CC(CC(C4)C2)C3)s1,0.1% (inactive)
2,Cc1[nH]n(C(N)=S)c(=O)c1N=Nc1ccc(Br)cc1,-21.9% (inactive)
3,CC(NC(=O)c1ccc2nc[nH]c2c1)c1ccccc1 (stereo not given),-33.6% (inactive)
4,CC(CCN1CCOCC1)c1ccccc1 (stereo not given),-28% (inactive)
5,CCC(=O)c1ccc(Oc2ccc(C(=O)c3ccc(C)cc3)cc2[N+](=O)[O-])cc1,40.1% (inactive)
6,Oc1cccc(/C=N\Nc2nncc(-c3ccccc3)n2)c1,-8.4% (inactive)
7,C=CCOc1ccccc1CNCc1ccc(F)cc1,-24% (inactive)
8,O=[N+]([O-])c1ccc(CN2CCCCCC2)cc1,-21% (inactive)
9,CCOC(=O)/C(=N\Nc1ccccc1)P(=O)(c1ccccc1)c1ccccc1,43.4% (active)
10,CC(=O)N1CCn2c3c(c(=O)c4cc(C)ccc42)CCC31 (stereo not given),-6.4% (inactive)
11,Cc1ccc(C(=O)/C=C/c2cc(Br)cc(Br)c2O)o1,89.5% (active)
12,CSC1=NSC2=NC(=O)/C(=C\c3cccs3)C(=N)N12,-30% (inactive)
13,CCOc1ccc(-c2c(C(=O)N/N=C/c3ccco3)nnn2-c2nonc2N)cc1,-7.1% (inactive)
14,CC(=O)Oc1ccc2nc(/C=C/c3ccccc3)oc(=O)c2c1,-9.3% (inactive)
15,Cc1onc(-c2ccccc2)c1C(=O)N/N=C(\N)COc1ccc(Cl)cc1,-17.2% (inactive)
16,COc1cc(OC)c(C(=O)/C=C/c2ccccc2)c(O)c1O,21.4% (inactive)
17,C=CCSc1nc(C)c(Cc2cccc3ccccc23)c(=O)[nH]1,41.9% (active)
18,COc1ccc2nc(Nc3nc(CSc4nc5ccccc5[nH]4)cc(=O)[nH]3)nc(C)c2c1,-25.6% (inactive)
19,Cc1cc(N2CCN(c3nc(-c4ccccc4)cs3)CC2)c2ccccc2n1,-3.1% (inactive)
20,CCCCCCCCCCCCCCCC[n+]1cccc2ccccc21,37.4% (inactive)
21,COC(=O)c1nn(-c2ccc3c(c2)OCO3)cc1O,-11.8% (inactive)
22,CC(C)(C)c1ccc(-c2noc(-c3ccno3)n2)cc1,-6.3% (inactive)
23,NC(=O)c1ccc(Oc2ccc(Cl)cc2)c([N+](=O)[O-])c1,2.7% (inactive)
24,Cc1cc(C)cc(NC(=O)C2CCN(S(=O)(=O)c3ccc4c(c3)NC(=O)C(C)S4)CC2)c1 (stereo not given),-10.4% (inactive)
25,COc1ccc(NC(=O)NC2(C(=O)N3CCCCCC3)CCCCC2)cc1,-9.8% (inactive)
